MK inhibit: S. pneumoniae MK inhibitors, primary screen, biochemical, PK/LDH-coupled NADH absorbance; purified MK, PK/LDH-coupled NADH absorbance 340 nm; inhibition, % at 10 µM; hit rate 0.48% among 65,000; AID 555, 2006;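 active = ranked among the strongest by inhibition in the single 10 µM screen, a fixed top-ranked set picked for dose follow-up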
Autofluor 339: intrinsic fluorescence of library compounds, ex339/em460 – biochemical, MLSMR library, data from DPM-DC assay, artefact control, profiling panel | compound autofluorescence, ex339/em460 nm, NADH buffer; hits give high values; 1 = no-compound wells, NADH background | fluorescence fold increase at 10 µM | hit rate 5.5% among 65,000 | AID 709, 2007;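 active = at 10 µM, mean starting fluorescence two-fold or more over control wells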;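 also: signal is the first read of a kinetic run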
NADH enzymes: inhibitors of PK/LDH coupling enzymes, profiling panel, artefact control, biochemical, MLSMR library. hit rate 0.02% among 65,000. coupled PK/LDH NADH assays, four targets. IC50, µM (highest dose often 10 µM), for the others: at the highest dose inhibition;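 active = single-dose screening hits from any of four coupled enzyme assays that gave an IC50 when retested across doses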;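 also: the DPM-DC format reads NADH fluorescence rather than 340 nm absorbance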
Abs 340nm: compound light absorbance at 340 nm, profiling panel, artefact control, biochemical, MLSMR library, data from PS, PMK, MK assays; compound absorbance at 340 nm, fold over control; fold change at 10 µM; 65,000 tested, under 10 active; AID 708, 2007;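 active = at 10 µM dose, initial 340 nm absorbance at least 2 fold that of control wells; inactive = change under 2 fold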;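 also: initial absorbance extrapolated from kinetic A340 decline of NADH oxidation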
Spn PMK inh: S. pneumoniae PMK inhibitors, primary screen, biochemical, mevalonate pathway, pilot trial included; inhibition, % at 10 µM; purified PMK, PK/LDH-coupled NADH absorbance 340 nm; hit rate 0.49% among 65,000; phosphomevalonate kinase (Streptococcus pneumoniae D39);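 active = top-ranked compounds by inhibition in the single 10 µM screen, taking a fixed number of the strongest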;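 also: 0% = full reaction with DMSO carrier and 100% = background rate without enzyme reaction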
Spn DPM-DC inh: S. pneumoniae DPM-DC inhibitors, primary screen, biochemical, PK/LDH-coupled NADH fluorescence. diphosphomevalonate decarboxylase (Streptococcus pneumoniae D39). purified DPM-DC. calls only at 10 µM. hit rate 0.49% among 65,000;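 active = the 320 compounds with the highest percent inhibition in the single-dose primary screen, excluding strongly autofluorescent ones, cut at about 32% in these data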;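 also: kinetic rate of NADH fluorescence loss reporting ADP formed by the decarboxylase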
* = called active by the depositor. A selection: hits, their analogues and other compounds. The true share with any hit is near 6.8%.

`CCOC(=O)N1CCN(C(=O)Nc2ccc3nc(C)sc3c2)CC1` gave MK inhibit 0.0, Autofluor 339 1.22, NADH enzymes 1.0%, Abs 340nm 1.04, Spn PMK inh 4.0 and Spn DPM-DC inh inactive.
Cc1ccc2nc(NCCO)nc(-c3ccccc3)c2c1 was read as MK inhibit 15.0, Autofluor 339 4.95*, NADH enzymes 17.0%, Abs 340nm 1 and Spn PMK inh 18.0.
O=C(CCSc1nc(-c2ccc3c(c2)OCO3)cc(C(F)(F)F)n1)NCc1ccco1 was read as MK inhibit 5.0, Autofluor 339 2.2*, NADH enzymes 17.0%, Abs 340nm 1.14 and Spn PMK inh 28.0*.
For CCOc1ccc(C2C=C(c3ccc(F)cc3)Nc3ncnn32)cc1 (stereo not given) the results were MK inhibit 0.0, Autofluor 339 2.48*, NADH enzymes 2.0%, Abs 340nm 1.02 and Spn PMK inh 0.0.
`Cc1cc(C)c2c(N)c(C(=O)N3CCCCCC3)sc2n1` gave MK inhibit 0.0, Autofluor 339 2.16*, NADH enzymes 7.0%, Abs 340nm 1.05, Spn PMK inh 0.0 and Spn DPM-DC inh inactive.
Screening CCN(CC)c1ccc2cc(NC(=O)CCC(=O)O)c(=O)oc2c1 returned MK inhibit 8.0, Autofluor 339 2.96*, NADH enzymes 3.0%, Abs 340nm 0.99 and Spn PMK inh 4.0.
CC(=O)COc1ccc2c3c(c(=O)oc2c1C)CCCCC3 was read as MK inhibit 7.0, Autofluor 339 3.79*, NADH enzymes 5.0%, Abs 340nm 1.16 and Spn PMK inh 3.0.
Screening COc1ccc(-c2c3c(=O)n(C)c(=O)n(C)c3cn2Cc2ccccn2)cc1 returned MK inhibit 4.0, Autofluor 339 1.33, NADH enzymes 4.0%, Abs 340nm 1.08, Spn PMK inh 7.0 and Spn DPM-DC inh inactive.
Screening O=C(NCc1cccs1)C1CCCN(c2nc3ccccc3o2)C1 (stereo not given) returned MK inhibit 10.0, Autofluor 339 1.05, NADH enzymes 12.0%, Abs 340nm 0.99, Spn PMK inh 25.0* and Spn DPM-DC inh inactive.
For Cc1nc(NCc2ccco2)c(C#N)c2c1COC(C)(C)C2 the results were MK inhibit 4.0, Autofluor 339 2.72*, NADH enzymes 7.0%, Abs 340nm 1.05, Spn PMK inh 0.0 and Spn DPM-DC inh inactive.
Cc1cc(C)nc(Nc2nc(C)c3cc4c(cc3n2)OCO4)n1 was read as MK inhibit 9.0, Autofluor 339 3.52*, NADH enzymes 13.0%, Abs 340nm 1.15 and Spn PMK inh 16.0.
COC(=O)c1ccccc1NC(=O)Cn1cnc2cc(C)c(C)cc21 was read as MK inhibit 8.0, Autofluor 339 1.08, NADH enzymes 4.0%, Abs 340nm 1.02, Spn PMK inh 4.0 and Spn DPM-DC inh inactive.
Screening Cc1cc(C(=O)O)c(CCCN)s1 returned MK inhibit 12.0, Autofluor 339 1.07, NADH enzymes 7.0%, Abs 340nm 1, Spn PMK inh 10.0 and Spn DPM-DC inh inactive.
`CCc1cc(-c2n[nH]c(C)c2-c2nc3ccccc3n2C)c(O)c(CN2CCN(C)CC2)c1O` gave MK inhibit 5.0, Autofluor 339 1.14, NADH enzymes 5.0%, Abs 340nm 1, Spn PMK inh 10.0 and Spn DPM-DC inh inactive.
`CCC(Sc1nc2cc(OC)c(OC)cc2c2nc(C)nn12)C(=O)NCc1ccco1` (stereo not given) gave MK inhibit 7.0, Autofluor 339 1.08, NADH enzymes 7.0%, Abs 340nm 0.99, Spn PMK inh 15.0 and Spn DPM-DC inh inactive.
`CCOC(=O)C1(CCSC)NC(c2ccco2)C2C(=O)N(C)C(=O)C21` (stereo not given) gave MK inhibit 3.0, Autofluor 339 1.03, NADH enzymes 6.0%, Abs 340nm 1.01, Spn PMK inh 14.0 and Spn DPM-DC inh inactive.
Screening C=CCOC(=O)C1=C(C)NC(SCC(=O)Nc2ccc(C)c(Cl)c2)=C(C#N)C1c1ccco1 (stereo not given) returned MK inhibit 0.0, Autofluor 339 2.32*, NADH enzymes 4.0%, Abs 340nm 1.06 and Spn PMK inh 7.0.
Screening Cc1oc2cc(O)cc(O)c2c(=O)c1-c1ccc2c(c1)OCCCO2 returned MK inhibit 8.0, Autofluor 339 1.05, NADH enzymes 3.0%, Abs 340nm 1.04, Spn PMK inh 2.0 and Spn DPM-DC inh inactive.
Screening Cc1cc(N/C=C2\CCCCC2=O)no1 returned MK inhibit 15.0, Autofluor 339 0.94, NADH enzymes 7.0%, Abs 340nm 1.2, Spn PMK inh 0.0 and Spn DPM-DC inh inactive.
For CN(Cc1ccccc1)Cc1c(F)cccc1F the results were MK inhibit 52.0*, Autofluor 339 1.08, NADH enzymes 17.0%, Abs 340nm 1.04, Spn PMK inh 0.0 and Spn DPM-DC inh inactive.
`COc1ccc(-c2ccc(-c3noc(-c4ccccc4)n3)c(OC)n2)cc1` gave MK inhibit 10.0, Autofluor 339 3*, NADH enzymes 5.0%, Abs 340nm 1.03 and Spn PMK inh 16.0.
Screening CC1(C)Cc2c(C#N)c(NCc3ccco3)nc(-c3ccco3)c2CO1 returned MK inhibit 2.0, Autofluor 339 2.25*, NADH enzymes 2.0%, Abs 340nm 1 and Spn PMK inh 2.0.
CN(C(=O)c1ccncc1)c1nnc(-c2ccccn2)s1 was read as MK inhibit 0.0, Autofluor 339 3.07*, NADH enzymes 15.0%, Abs 340nm 1.02, Spn PMK inh 21.0 and Spn DPM-DC inh inactive.
`Cc1ccc(NC(=O)COc2ccc(/C(N)=N/O)cc2)cc1C` gave MK inhibit 1.0, Autofluor 339 1.08, NADH enzymes 6.0%, Abs 340nm 1, Spn PMK inh 18.0 and Spn DPM-DC inh inactive.
N#Cc1c2c(c(NCCN3CCOCC3)n3c1nc1ccccc13)CCCC2 was read as MK inhibit 5.0, Autofluor 339 1.77, NADH enzymes 9.0%, Abs 340nm 0.99, Spn PMK inh 21.0 and Spn DPM-DC inh inactive.
CC(C)Cc1nc(N2CCOCC2)c(C#N)c2c1COC(C)(C)C2 was read as MK inhibit 14.0, Autofluor 339 2.36*, NADH enzymes 7.0%, Abs 340nm 1.05 and Spn PMK inh 0.0.
COc1ccc(C2=CC(c3ccc(C)cc3)n3nnnc3N2)cc1 (stereo not given) was read as MK inhibit 0.0, Autofluor 339 1.34, NADH enzymes 3.0%, Abs 340nm 1.05, Spn PMK inh 10.0 and Spn DPM-DC inh inactive.
